The values below come from PubChem BioAssay.

One experiment deals with Albumin (Bos taurus) (UniProt P02769). Description: bovine serum albumin binders on microarray, profiling panel, artefact control for SMM control protein annotation, biochemical, small-molecule microarray, Alexa647 label, 635/667 nm fluorescence (AID 1118).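 Note: score merges 667 nm emission intensity and signal-to-noise per printed compound spot.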 The conditions noted are these: BSA-A647 binding, fluorescence 635 nm, higher = more signal.
Experiment [1] can be described thus: small-molecule microarray binders of probe aXIP, primary screen, biochemical, NeuroSMM set, 635/667 nm fluorescence (AID 1119).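 Note: probe is the protein aXip251-270 applied at 1 µg/mL to compound-printed slides; binding of probe to printed compounds measured as 667 nm fluorescence plus signal to noise.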 The conditions noted are these: higher = more signal, called active from +8 up or from −8 down.
Experiment [2] is described as follows: small-molecule binders of probe aNOTCH3, primary screen, biochemical, small-molecule microarray, 635/667 nm fluorescence (AID 1120).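 Note: probe is a biotin-tagged antibody raised against NOTCH3 rather than NOTCH3 protein; score merges spot fluorescence near 667 nm with spot signal to noise.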 The conditions noted are these: higher = more signal.
Experiment [3] in a line: small-molecule binders of probe aNOTCH2, primary screen, biochemical, small-molecule microarray, 635/667 nm fluorescence (AID 1121).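 Note: score merges feature fluorescence read at 667 nm with its signal to noise.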 The conditions noted are these: higher = more signal.
Experiment [4] addresses Carbonic anhydrase 2 (Homo sapiens) (UniProt P00918). Briefly: CAII small-molecule binders, profiling panel, biochemical, small-molecule microarray, Alexa647-labelled CAII (AID 1122). The conditions noted are these: CAII-A647 binding fluorescence, higher = more signal.
Experiment [5] in a line: COS7 lysate on small-molecule microarray, probe aHis, 635 nm (AID 1123).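 Note: z-score combines 667nm fluorescence intensity with signal-to-noise per printed compound spot.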 The conditions noted are these: COS7 cell lysate, fluorescence, higher = more signal.
The nature of experiment [6]: compound binding in COS7 lysate, probe aLAP1, primary screen, cell lysate, small-molecule microarray (AID 1124).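 Note: lysate comes from COS7 cells expressing LAP1 and is applied at 0.3 µg/mL; score merges spot fluorescence near 667 nm with signal-to-noise over triplicate slides.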 The conditions noted are these: probe aLAP1, fluorescence, higher = more signal.
Another experiment relates to Sam68 (KHDRBS1). Description: Sam68 small-molecule binders, primary screen, biochemical, small-molecule microarray, 635 nm fluorescence (AID 1125).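 Note: score merges 667 nm channel intensity with signal to noise over triplicate slides.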 The conditions noted are these: small-molecule microarray binding, higher = more signal.
Experiment [7] concerns Chordin-like protein 2 (CHRDL2). Description: CHRDL2 small-molecule binders, primary screen, biochemical, small-molecule microarray, 635 nm fluorescence (AID 1126).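 Note: printed compound slides probed with Chrdl2 protein at 4 µg/mL for 1 h at 4 C; score merges 667 nm emission intensity with signal to noise over three replicate slides.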 The conditions noted are these: small-molecule microarray binding, fluorescence 635 nm; higher = more signal.
In experiment [8] the target is Concanavalin-A (Canavalia ensiformis) (UniProt P02866). Briefly: ConA small-molecule binders, primary screen, artefact control for SMM control protein annotation, biochemical, small-molecule microarray, Alexa647 label, 635 nm (AID 1127).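 Note: z combines 667 nm emission intensity with signal-to-noise across three replicate slides.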 The conditions noted are these: ConA-A647 binding fluorescence, higher = more signal.
Experiment [9] is described as follows: anti-His antibody binders, primary screen, artefact control for SMM control protein annotation, biochemical, small-molecule microarray, 635 nm fluorescence (AID 1128).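 Note: score merges feature fluorescence with signal-to-noise for each printed compound spot.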 The conditions noted are these: anti-His Alexa647 antibody binding, higher = more signal.
Experiment [10] relates to Human papillomavirus type 1a E7 protein (residues 1-88). Description: HPV1a E7 small-molecule binders, primary screen, biochemical, small-molecule microarray, residues 1-88, 635 nm (AID 1129). The conditions noted are these: small-molecule microarray binding, fluorescence 635 nm; higher = more signal.
In experiment [11] the target is Focal adhesion kinase 1 (Homo sapiens) (UniProt Q05397). Briefly: small-molecule microarray binders of FAK, primary screen, biochemical, 635/667 nm fluorescence, BSA, DTT (AID 1130).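 Note: composite of spot emission at 667 nm and signal to noise over triplicate slides.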 The conditions noted are these: PTK2 binding, 635 nm fluorescence, higher = more signal.
In experiment [12] the test system is Fibrinogen (Alexa647-labelled). Briefly: fibrinogen binders on compound microarrays, profiling panel, artefact control for SMM control-protein annotation, biochemical, small-molecule microarray, 635/667 nm fluorescence (AID 1131).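 Note: z-score merges 667 nm fluorescence with per-spot signal-to-noise over triplicate slides.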 The conditions noted are these: fibrinogen-A647 binding fluorescence, higher = more signal.
Experiment [13] concerns the target Follistatin (Homo sapiens) (UniProt P19883). Description: follistatin binders on small-molecule microarrays, primary screen, biochemical, small-molecule microarray, 635/667 nm fluorescence (AID 1132). The conditions noted are these: FST binding, 635 nm fluorescence, higher = more signal.
The target in experiment [14] is Fibroblast growth factor 2 (Homo sapiens) (UniProt P09038). Briefly: FGF2 binders on small-molecule microarrays, primary screen, biochemical, small-molecule microarray, 635/667 nm fluorescence (AID 1133). The conditions noted are these: small-molecule microarray binding, FGF2, fluorescence 635/667; higher = more signal.
The nature of experiment [15]: mitochondrial membrane potential change in A549 cells, profiling panel, cell-based, JC-1 fluorescence, basal, 24 h, 100 nL (AID 1138).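 Note: A549 lung adenocarcinoma cells under basal conditions with no added stimulus; test concentration not given here.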 The conditions noted are these: higher = more signal.
The test system of the next experiment is Lefty1. Description: Lefty1 binders on small-molecule microarrays, primary screen, biochemical, small-molecule microarray, 635/667 nm fluorescence (AID 1139). The conditions noted are these: small-molecule microarray binding, fluorescence 635/667; higher = more signal.
For experiment [16], the system named is wheat germ agglutinin (Triticum aestivum), Alexa647-labelled. Briefly: wheat germ agglutinin binders on compound microarrays, profiling panel, artefact control for SMM control-protein annotation, biochemical, small-molecule microarray, 635/667 nm fluorescence (AID 1140).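 Note: score merges 667 nm feature emission with signal to noise over triplicate slides.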 The conditions noted are these: WGA-A647 binding, 635 nm fluorescence, higher = more signal.

Experiment [17] deals with Luciferin 4-monooxygenase (Photinus pyralis) (UniProt P08659). Description: firefly luciferase enzyme inhibitors, primary screen, biochemical, luminescence, purified enzyme, 2006 set (AID 1141).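 Note: cell-free assay with purified firefly luciferase at 100 ng per well in PBS; test concentration not given here.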 The conditions noted are these: SteadyGlo luminescence, 30 min, higher = more signal, called active from +8 up or from −8 down.

The source made the active and inactive calls.

Fibroblast growth factor 2 (Homo sapiens), sequence (P09038 whole entry, looked up): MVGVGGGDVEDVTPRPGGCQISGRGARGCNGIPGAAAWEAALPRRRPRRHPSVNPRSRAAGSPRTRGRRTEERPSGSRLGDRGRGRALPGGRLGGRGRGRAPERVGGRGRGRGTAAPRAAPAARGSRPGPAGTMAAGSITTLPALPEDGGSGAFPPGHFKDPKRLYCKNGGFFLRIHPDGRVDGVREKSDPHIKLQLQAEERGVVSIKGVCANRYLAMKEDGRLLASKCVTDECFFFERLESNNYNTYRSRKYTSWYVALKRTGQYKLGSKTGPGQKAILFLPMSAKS
Albumin (Bos taurus), sequence (P02769 whole entry, looked up): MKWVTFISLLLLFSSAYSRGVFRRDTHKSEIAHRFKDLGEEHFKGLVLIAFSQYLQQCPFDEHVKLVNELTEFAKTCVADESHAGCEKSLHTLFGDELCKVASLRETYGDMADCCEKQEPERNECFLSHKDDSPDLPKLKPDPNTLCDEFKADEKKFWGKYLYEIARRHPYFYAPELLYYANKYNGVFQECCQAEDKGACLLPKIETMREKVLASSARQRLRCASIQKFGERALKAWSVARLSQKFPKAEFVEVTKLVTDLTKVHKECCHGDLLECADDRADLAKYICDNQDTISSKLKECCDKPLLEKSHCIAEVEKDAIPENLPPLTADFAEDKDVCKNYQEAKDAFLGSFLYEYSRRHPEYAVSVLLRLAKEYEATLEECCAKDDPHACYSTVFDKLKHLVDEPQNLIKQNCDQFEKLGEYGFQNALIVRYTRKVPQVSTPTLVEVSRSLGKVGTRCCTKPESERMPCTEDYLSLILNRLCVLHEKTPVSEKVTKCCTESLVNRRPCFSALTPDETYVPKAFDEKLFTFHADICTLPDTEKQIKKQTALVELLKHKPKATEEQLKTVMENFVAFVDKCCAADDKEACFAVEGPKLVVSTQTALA
Luciferin 4-monooxygenase (Photinus pyralis), sequence (P08659 whole entry, looked up): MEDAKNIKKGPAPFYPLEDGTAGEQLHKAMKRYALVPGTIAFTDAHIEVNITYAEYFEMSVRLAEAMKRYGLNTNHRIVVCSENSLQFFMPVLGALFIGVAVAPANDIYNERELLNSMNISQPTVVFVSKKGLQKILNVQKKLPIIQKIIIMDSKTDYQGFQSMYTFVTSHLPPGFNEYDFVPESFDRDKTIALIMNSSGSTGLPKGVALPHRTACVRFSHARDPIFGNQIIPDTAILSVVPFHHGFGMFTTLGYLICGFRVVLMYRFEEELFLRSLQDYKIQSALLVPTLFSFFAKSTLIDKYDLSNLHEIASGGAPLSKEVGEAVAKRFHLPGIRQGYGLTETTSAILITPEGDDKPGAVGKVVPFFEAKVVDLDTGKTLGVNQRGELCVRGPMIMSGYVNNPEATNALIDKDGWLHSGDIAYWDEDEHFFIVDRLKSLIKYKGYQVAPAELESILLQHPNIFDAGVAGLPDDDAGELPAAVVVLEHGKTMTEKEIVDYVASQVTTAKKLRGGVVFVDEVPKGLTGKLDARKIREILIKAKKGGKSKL
Focal adhesion kinase 1 (Homo sapiens), sequence (Q05397 whole entry, looked up): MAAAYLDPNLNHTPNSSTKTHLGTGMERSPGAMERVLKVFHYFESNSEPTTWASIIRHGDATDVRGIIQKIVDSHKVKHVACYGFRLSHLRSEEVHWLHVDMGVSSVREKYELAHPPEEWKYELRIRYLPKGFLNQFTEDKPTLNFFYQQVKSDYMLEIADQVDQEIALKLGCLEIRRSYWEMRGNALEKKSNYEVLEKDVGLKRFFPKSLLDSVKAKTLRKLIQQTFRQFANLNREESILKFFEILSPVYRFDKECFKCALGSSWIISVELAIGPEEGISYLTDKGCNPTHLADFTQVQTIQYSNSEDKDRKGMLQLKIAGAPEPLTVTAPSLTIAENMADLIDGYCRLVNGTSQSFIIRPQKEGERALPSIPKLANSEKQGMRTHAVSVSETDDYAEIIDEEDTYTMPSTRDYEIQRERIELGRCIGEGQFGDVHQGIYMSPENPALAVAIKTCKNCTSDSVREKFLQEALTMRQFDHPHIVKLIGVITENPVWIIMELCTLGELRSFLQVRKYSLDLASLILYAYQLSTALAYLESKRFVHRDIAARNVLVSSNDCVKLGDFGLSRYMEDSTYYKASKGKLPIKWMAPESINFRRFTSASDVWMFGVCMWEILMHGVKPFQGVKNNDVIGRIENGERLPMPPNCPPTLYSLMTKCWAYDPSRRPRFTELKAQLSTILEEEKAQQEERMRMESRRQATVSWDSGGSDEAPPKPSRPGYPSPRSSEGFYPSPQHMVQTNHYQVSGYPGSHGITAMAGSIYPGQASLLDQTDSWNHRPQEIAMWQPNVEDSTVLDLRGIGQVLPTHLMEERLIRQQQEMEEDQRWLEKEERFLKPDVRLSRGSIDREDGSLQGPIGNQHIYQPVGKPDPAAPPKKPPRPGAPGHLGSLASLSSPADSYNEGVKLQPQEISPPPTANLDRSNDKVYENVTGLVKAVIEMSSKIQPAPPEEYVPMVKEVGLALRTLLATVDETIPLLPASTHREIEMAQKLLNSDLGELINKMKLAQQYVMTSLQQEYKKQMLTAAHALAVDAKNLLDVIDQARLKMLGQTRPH
Follistatin (Homo sapiens), sequence (P19883 whole entry, looked up): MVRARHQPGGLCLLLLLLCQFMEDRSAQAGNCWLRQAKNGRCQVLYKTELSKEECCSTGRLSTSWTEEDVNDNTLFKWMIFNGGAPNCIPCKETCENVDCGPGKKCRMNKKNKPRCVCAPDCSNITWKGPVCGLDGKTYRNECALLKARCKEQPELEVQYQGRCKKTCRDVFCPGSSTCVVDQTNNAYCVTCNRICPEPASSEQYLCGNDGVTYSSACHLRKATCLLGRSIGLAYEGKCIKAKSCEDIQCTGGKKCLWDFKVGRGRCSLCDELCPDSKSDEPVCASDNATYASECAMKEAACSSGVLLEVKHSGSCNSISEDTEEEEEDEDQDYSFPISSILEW
Concanavalin-A (Canavalia ensiformis), sequence (P02866 whole entry, looked up): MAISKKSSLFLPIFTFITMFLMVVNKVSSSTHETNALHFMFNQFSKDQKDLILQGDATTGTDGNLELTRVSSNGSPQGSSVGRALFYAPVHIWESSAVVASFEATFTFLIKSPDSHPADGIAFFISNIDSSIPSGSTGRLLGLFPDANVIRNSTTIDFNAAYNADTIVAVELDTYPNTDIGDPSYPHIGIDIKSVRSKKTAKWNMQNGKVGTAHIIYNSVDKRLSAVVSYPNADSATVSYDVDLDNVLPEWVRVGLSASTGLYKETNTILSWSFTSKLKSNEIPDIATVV

Consider `CCOC(=O)[C@H](Cc1ccccc1)NC(=O)CCC1CC(OC(=O)NCc2ccc3c(c2)OCO3)CC2(CCCC(COC(=O)NCCOC)O2)O1` (stereo not given in full), for which the composite z-score with Albumin (Bos taurus) was -0.756; in [2], 0.163; in experiment [3], -0.0785; in [4], 0.134; in experiment [5] it was 0.577; in experiment [6], -0.172. For the same compound, the composite z-score in the experiment on Sam68 (KHDRBS1) is 1.3; in [7] it was 0.379; in experiment [8] it was 1.06; in [9] it was 0.431; in experiment [10], 1.14; in [11] it was -0.341. Moreover, the composite z-score in experiment [12] came to 0.69; in experiment [13] it was 0.808; in [14] it was 0.455; in the experiment with Lefty1 it was 1.26; in experiment [16], 0.581. Moreover, the composite Z-score in experiment [1] is 0.0786 (inactive). Besides, the z-score in experiment [15] was -0.599; in experiment [17], 0.724 (inactive).

In the case of `CON=C(C)CCN1CCCCc2nc(C)c(C)cc21`, the composite z-score with Albumin (Bos taurus) was -0.16; in [2], 0.245; in [3] it was 0.0207; in experiment [4], 0.53; in experiment [5], -0.0845; in experiment [6], -0.244. The composite z-score with Sam68 (KHDRBS1) was 0.119; in [7] it was 0.873; in experiment [8] it was -0.116; in experiment [9] it was 0.229; in experiment [10], -0.27; in [11], 0.145. In addition, the composite z-score came to 0.582 in [12]; 0.925 in experiment [13]; 0.644 in experiment [14]; 1.05 in the experiment with Lefty1; 0.495 in [16]. The composite Z-score in experiment [1] is 0.414 (inactive). Besides, the results for the z-score in experiment [15] and in [17] were 1.19 and -0.518 (inactive), respectively.

In the case of `O=C1C2=CC[C@H]3C(=O)N(c4ccc(F)cc4F)C(=O)[C@H]3[C@H]2[C@H](O)[C@@H]2O[C@H]12`, the composite z-score with Albumin (Bos taurus) was 0.0384; in [2], -0.165; in experiment [3] it was -0.118; in [4], -0.0649; in experiment [5], -0.293; in experiment [6], 0.0054. Moreover, the composite z-score in the experiment on Sam68 (KHDRBS1) is 0.339; in experiment [7], 0.783; in experiment [8], 0.469; in [9], 0.0402; in [10] it was 0.679; in experiment [11] it was -0.059. Moreover, the composite z-score was 0.0936 in experiment [12]; 0.397 in [13]; 0.34 in experiment [14]; 0.616 in the experiment on Lefty1; -0.0273 in experiment [16]. In [1], the composite Z-score was -0.778 (inactive). The figures for the z-score in [15] and in experiment [17] were 0.0712 and -0.51 (inactive), respectively.

On to `COC(=O)[C@H](C)NC(=O)CCC1CC(OC(=O)NCCc2ccc(F)cc2)CC2(CCCC(COC(=O)NCC3CCCCC3)O2)O1` (stereo not given in full), for which the composite z-score in the experiment with Albumin (Bos taurus) is 0.0505; in experiment [2], -0.0362; in experiment [3] it was -0.106; in [4], 0.427; in experiment [5], 1.52; in experiment [6], 0.191. Moreover, the composite z-score with Sam68 (KHDRBS1) amounted to 1.3; in [7], 0.507; in experiment [8], 0.971; in experiment [9], 0.608; in [10] it was 1.19; in [11], 0.178. Further, the composite z-score in experiment [12] worked out at 0.86; in experiment [13], 0.639; in experiment [14] it was 0.572; in the experiment on Lefty1, 0.744; in [16], 0.804. Also, the composite Z-score in experiment [1] is 0.697 (inactive). The z-score in experiment [15] was -1.03; in experiment [17], 0.765 (inactive).

For the compound `C[C@@H](c1ccccc1)N1C(=O)[C@H]2[C@H]3[C@H](O)[C@H](O)CC(=NOC[C@@H](O)COCc4ccco4)[C@H]3CC[C@H]2C1=O`, the composite z-score in the experiment with Albumin (Bos taurus) was -0.0559; in [2], 0.106; in [3] it was -0.189; in experiment [4], -0.578; in experiment [5], -0.795; in experiment [6], 0.565. The composite z-score with Sam68 (KHDRBS1) is -0.382; in [7], 1.51; in [8] it was -0.832; in experiment [9], 0.0749; in [10] it was -1.09; in experiment [11], -0.546. Besides, the composite z-score was 0.658 in [12]; 1.1 in experiment [13]; 1.36 in experiment [14]; 1.05 in the experiment on Lefty1; 0.0723 in [16]. Further, the composite Z-score in [1] was -0.0004 (inactive). The z-score was -0.882 in [15] and 0.997 (inactive) in experiment [17].
